Inconclusive results are not listed. Activity calls are given as the source filed them. How the source made its calls: active means hit-call score of the fitted dose curve at least 0.9, where 1 is the maximum; inconclusive means response in the unintended direction; inactive means score below 0.9.

A short description of this test: Tanguay_ZF_120hpf_SNOU_legacy: (Legacy) Oregon State University Tanguay Lab 120 Hour Post-fertilization zebrafish Assay for Snout Malformation (AID 2283637). As to the method: Tanguay_ZF_120hpf_legacy is a whole embryo, multiplexed endpoint assay using zebrafish larvae exposed for 120 hours post fertilization on a 96-well plate.Tanguay_ZF_120hpf_SNOU_legacy is one of one assay component(s) measured or calculated from the Tanguay_ZF_120hpf_legacy assay. It is designed to make measurements of zebrafish development as detected with brightfield microscopy of developing zebrafish embryos.Data from the assay component Tanguay_ZF_120hpf_SNOU_legacy was analyzed into 1 assay endpoints. This assay endpoint, Tanguay_ZF_120hpf_SNOU_legacy, was analyzed in the positive analysis fitting direction relative to DMSO as the negative control and baseline of activity. Using a type of morphology reporter, gain-of-signal activity can be used to understand changes in developmentals as they relate to the whole embryo. To generalize the intended target to other relatable targets, this assay endpoint is annotated to the zebrafish development intended target family, where the subfamily is embryonic snout morphogenesis.
Zebrafish husbandry: Tropical 5D wild-type adult zebrafish were housed in at an approximate density of 1000 per 100 gallon tank at the Sinnhuber Aquatic Research Laboratory, Oregon State University, Corvallis, OR. Each tank was kept at standard laboratory conditions of 28C on a 14-h light/10-h dark photoperiod in fish water consisting of reverse osmosis water supplemented with a commercially available salt (Instant Ocean). Spawning funnels were placed into the tanks the night prior, and embryos were collected and staged. To increase bioavailability, the chorion was enzymatically removed using pronase (63.6mg/ml, >/= 3.5U/mg, Sigma-Aldrich: P5147) at 4 hours post fertilization (hpf) using a custom automated dechorionator.Chemical exposures: Six hpf dechorionated embryos were placed 1 embryo per well in a 96-well plate prefilled with 90 ul of EM using automated embryo placement systems (AEPS). Ten microliters of each row of dilution plate 2 was added to 2 exposure plates. The final DMSO concentration used was 0.64% (vol/vol). Thirty-two embryos were also exposed to 5uM trimethyltin chloride (positive control). Plates were sealed to prevent evaporation and foil covered to reduce light exposure and kept in a 28C incubator. Embryos were statically exposed until 120 hpf. At 24 hpf, embryos were assessed for photomotor response using a custom photomotor response analysis tool (PRAT) and for developmental toxicity endpoints (MO24: mortality at 24 hpf, DP: developmental progression, SM: spontaneous movement, and NC: notochord distortion). At 120 hpf, locomotor activity was measured using Viewpoint Zebralab and assessed for 18 endpoints. Zebrafish acquisition and analysis program (ZAAP), a custom program designed to inventory, acquire, and manage zebrafish data, was used to collect developmental endpoints as either present or absent (i.e., binary responses were recorded). If mortality occurred for an embryo (at either 24 or 120 hpf), the non-mortality endpoints were not measured.
For `Clc1ccccc1C(c1ccccc1)(c1ccccc1)n1ccnc1`, the compound was classed as inactive.

With `CN(C[C@@H](CC[N+]12CCC(C3CCCCC3)(CC1)CC2)c1ccc(Cl)c(Cl)c1)C(=O)c1cc(C(F)(F)F)cc(C(F)(F)F)c1`, the outcome was inactive.

For the compound `Cc1cn([C@H]2C[C@H](N=[N+]=[N-])[C@@H](CO)O2)c(=O)[nH]c1=O`, the result was inactive.

For `OCCO`, the call was inactive.

With `CCCCCCCCCCCC[N+](C)(C)C`, the compound was classed as inactive.

For the compound `CCCCCCCCCCCO`, the compound was classed as inactive.

`O=c1c(-c2ccc(O)cc2)coc2cc(O)cc(O)c12`: the compound was classed as inactive.

`CCCCCCCCCC(=O)O`: the result was inactive.

Turning to `CCN(CC)C(=O)c1cc(S(=O)(=O)Cc2ccccc2)c(N2CCC(c3ccccc3)CC2)cc1N(CC)CCN(C)C`, the AC50 – broadly, the concentration giving half of the maximal activity seen – is 18 µM (active).

Consider `Cc1oc2c(NC(=O)c3c(Cl)cccc3Cl)cccc2c1C(C)(C)O`, for which the result was inactive.

Turning to `O=c1[nH]sc2ccccc12`, the compound was called inactive.

In the case of `CCCCCCCC[Si](OCC)(OCC)OCC`, the result was inactive.

`CN(C)C(=O)C1(N2CCCCC2)CCN(CC[C@@]2(c3ccc(Cl)c(Cl)c3)CN(C(=O)c3ccccc3)CCO2)CC1`: the compound was called inactive.

Regarding `CCCCCc1ccc(N)cc1`, the call was inactive.

Turning to `CC(=O)N1CCN(c2ccc(OC[C@H]3CO[C@](Cn4ccnc4)(c4ccc(Cl)cc4Cl)O3)cc2)CC1`, the compound was called inactive.

With `CN1C(=O)CC[C@H]1c1cccnc1`, the call was inactive.

Regarding `O=C1O[C@H]([C@@H](O)CO)C(O)=C1O`, the result was inactive.

Regarding `O=C(O)Cc1cc(I)c(Oc2ccc(O)c(I)c2)c(I)c1`, the AC50 is 0.0814 µM (active).

For the compound `CC/C(=C(/CC)c1ccc(O)cc1)c1ccc(O)cc1`, the call was inactive.

With `CCCCCCCCOC(=O)c1cc(O)c(O)c(O)c1`, the result was inactive.

With `Oc1ccccc1`, the result was inactive.

Take `CCO[Si](CCCNC(N)=O)(OCC)OCC`: the compound was called inactive.

`Oc1ccc2ccccc2c1`: the concentration at half-maximal activity (AC50) is 34.8 µM (active).

Turning to `COc1cccc([C@H](O)C2CCN(CCc3ccc(F)cc3)CC2)c1OC`, the AC50 is 45.8 µM (active).

`Cc1ncc(CO)c(CO)c1O`: the call was inactive.

In the case of `O=C=NCCCCCCN=C=O`, the call was inactive.

As for `CCCOC(=O)c1cc(O)c(O)c(O)c1`, the outcome was inactive.

On to `O=C(O)c1ccccc1C(=O)OCc1ccccc1`, for which the outcome was inactive.

In the case of `CO[C@H]1/C=C/O[C@@]2(C)Oc3c(C)c(O)c4c(O)c(c(/C=N/N5CCN(C)CC5)c(O)c4c3C2=O)NC(=O)/C(C)=C\C=C\[C@H](C)[C@H](O)[C@@H](C)[C@@H](O)[C@@H](C)[C@H](OC(C)=O)[C@@H]1C`, the compound was classed as inactive.

Take `Cc1ccc2oc(CN(Cc3ccccc3)C(=O)Nc3c(F)cc(F)cc3F)c(-c3ccc(Cl)cc3)c2c1`: the compound was called inactive.

Take `Cc1c2ccccc2c(C)c2c1ccc1ccccc12`: the compound was classed as inactive.

As for `CCCCOC(=O)c1ccc(O)cc1`, the AC50 is 24.9 µM (active).

Regarding `CC(O)CC(C)(C)O` (stereo not given), the outcome was inactive.

Take `CCN(Cc1cccnc1)C(=O)c1cccc(Cl)c1[C@]1(C)C(=O)N(Cc2ccc(OC)cc2OC)c2ccc(Cl)cc21`: the result was inactive.

Take `Clc1cc(Cl)c2c(c1)N=C1CCCCCN1C2`: the AC50 was 8.56 µM (active).

Regarding `C[C@]12CC[C@@H]3c4ccc(O)cc4CC[C@H]3[C@@H]1CCC2=O`, the result was inactive.

In the case of `O=C(O)c1ccccc1-n1cc(C(=O)O)c(=O)c2cc(Nc3c(F)cc(F)cc3Cl)c(Cl)cc21`, the outcome was inactive.

In the case of `NC(=O)c1nc(-c2cccc(-c3cc(F)ccc3OCC(F)(F)C(F)(F)F)c2)n[nH]1`, the AC50 is 25.8 µM (active).

As for `CCOC(=O)O[C@H](C)OC(=O)c1ccc2c(c1)cc(C(=O)NC1CCN(C(C)C)CC1)n2Cc1cc(-c2ccc(Cl)s2)on1`, the AC50 is 54.1 µM (active).

Take `CC(C)(C)c1cc(/C=C2\SC(N)=NC2=O)cc(C(C)(C)C)c1O`: the result was inactive.

Values taken from PubChem BioAssay (EPA / NIEHS).
